Reference: PubChem BioAssay (EPA / NIEHS)
Inconclusive results are not listed. Active and inactive are the calls of the source. Rule for the calls, unless noted: active = hit-call score of the fitted dose curve at least 0.9, where 1 is the maximum; inconclusive = response in the unintended direction; inactive = score below 0.9.

Tests used:
[1] = Tanguay_ZF_120hpf_PE_legacy: (Legacy) Oregon State University Tanguay Lab 120 Hour Post-fertilization zebrafish Assay for Pericardial Edema (AID 2283640);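 for AC50: potency for increased incidence of pericardial edema versus DMSO baseline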
Outline: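 Zebrafish larvae are exposed from early development to 120 hpf at 28C, with 0.64% DMSO final. Each surviving larva receives a yes/no pericardial edema call by brightfield imaging, analysed relative to the DMSO baseline.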

[2] = Tanguay_ZF_120hpf_BRAI_legacy: (Legacy) Oregon State University Tanguay Lab 120 Hour Post-fertilization zebrafish Assay for Brain Malformation (AID 2283641)
Outline: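 Static exposure of staged wild-type embryos until 120 hpf, kept at 28C with light excluded and final DMSO of 0.64% (vol/vol). Presence or absence of brain malformation was noted under brightfield; mortality precluded scoring.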

[3] = Tanguay_ZF_120hpf_SOMI_legacy: (Legacy) Oregon State University Tanguay Lab 120 Hour Post-fertilization zebrafish Assay for Somite Malformation (AID 2283647)
Outline: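 Somitogenesis defects are recorded as binary calls in whole larvae at 120 hpf after continuous static chemical exposure starting at 6 hpf in dechorionated 5D embryos. DMSO serves as negative control and baseline.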

[4] = Tanguay_ZF_120hpf_PFIN_legacy: (Legacy) Oregon State University Tanguay Lab 120 Hour Post-fertilization zebrafish Assay for Pectoral Fin Malformation (AID 2283648);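 note: each larva judged yes or no for fin defect by brightfield with dead larvae skipped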
Outline: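 Binary pectoral fin malformation call at 120 hpf by brightfield microscopy; 5D wild-type zebrafish, chorion removed at 4 hpf, one embryo per well from 6 hpf, static exposure at 28C; DMSO (0.64% final) as baseline.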

[5] = Tanguay_ZF_120hpf_CFIN_legacy: (Legacy) Oregon State University Tanguay Lab 120 Hour Post-fertilization zebrafish Assay for Caudal Fin Malformation (AID 2283649)
Outline: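 Single dechorionated 5D wild-type embryos are dosed at 6 hpf (final DMSO 0.64%) and held statically at 28C. Caudal fin malformation is recorded as present or absent at 120 hpf under brightfield, excluding dead embryos.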

[6] = Tanguay_ZF_120hpf_TRUN_legacy: (Legacy) Oregon State University Tanguay Lab 120 Hour Post-fertilization zebrafish Assay for Truncated Body (AID 2283655)
Outline: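 Single dechorionated zebrafish embryos received test chemical from 6 hpf in 0.64% DMSO, kept at 28C. At 120 hpf, brightfield inspection noted any truncated body.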

[7] = Tanguay_ZF_120hpf_NC_legacy: (Legacy) Oregon State University Tanguay Lab 120 Hour Post-fertilization zebrafish Assay for Notochord and Tail Malformation (AID 2283656)
Outline: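 Binary notochord-distortion calls, made by brightfield inspection, form the read-out; activity is fitted in the positive direction against DMSO. Exposure ran statically from 6 to 120 hpf at 28C with 0.64% DMSO.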

[8] = Tanguay_ZF_120hpf_TR_legacy: (Legacy) Oregon State University Tanguay Lab 120 Hour Post-fertilization zebrafish Assay for Touch Response (AID 2283667)
Outline: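 Binary touch-response call at 120 hpf, analysed as gain of signal versus DMSO baseline. Wild-type 5D larvae, static exposure at 28C, 0.64% DMSO final; 5uM trimethyltin chloride as positive control.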

[9] = CCTE_Padilla_ZF_144hpf_TERATOSCORE: (Legacy) CCTE's 144 Hour Post-fertilization zebrafish Assay Teratoscore, Padilla Lab (AID 2283679; active = hit-call score of the fitted dose curve at least 0.9, where 1 is the maximum; inactive = score below 0.9;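 for AC50: zebrafish embryos with chorions exposed by immersion from 6-8 hpf to 5 dpf with daily renewal; teratogenicity score from eye scoring of death hatching and malformations at 144 hpf; higher score means more developmental defects relative to DMSO baseline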)
Outline: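 Larvae scored by eye at 144 hpf for death, hatching and malformations after a day in clean Hanks'. Before that, daily-renewed exposure at 80 uM (0.4% DMSO, 26C) from roughly 6-8 hpf through 5 dpf, 4 embryos per chemical.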

[10] = Tanguay_ZF_120hpf_PIG_legacy: (Legacy) Oregon State University Tanguay Lab 120 Hour Post-fertilization zebrafish Assay for Pigmentation Malformation (AID 2283650);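 note: dechorionated Tropical 5D zebrafish embryos exposed singly from 6 to 120 hpf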
Outline: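 Brightfield scoring of pigmentation malformation at 120 hpf, recorded as binary present/absent per larva. Exposure: dechorionated 5D wild-type embryos, one per well, static from 6 hpf at 28C, final DMSO 0.64% (vol/vol). Dead embryos not scored.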

[11] = Tanguay_ZF_120hpf_SWIM_legacy: (Legacy) Oregon State University Tanguay Lab 120 Hour Post-fertilization zebrafish Assay for Swim Bladder Malformation (AID 2283654);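 note: swim bladder malformation in each larva scored yes or no under brightfield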
Outline: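 Tropical 5D embryos dechorionated at 4 hpf; 1 embryo/well from 6 hpf; static, sealed, dark exposure at 28C until 120 hpf; final DMSO 0.64%; 5uM trimethyltin chloride positive control; swim bladder defect recorded yes/no; dead embryos not scored.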

[12] = STM_H9_OrnithineISnorm_perc: Stemina devTOX quickPredict H9 human embryonic stem cell (hESC)-based Assay for Ornithine (ORN) Metabolite Biomarker, Normalized (AID 2283712; active = hit-call score of the fitted dose curve at least 0.9, where 1 is the maximum; inactive = score below 0.9;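 note: ornithine released into spent medium during last day measured by mass spectrometry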)
Outline: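 UPLC-HRMS readout: endogenous ornithine EIC area / 13C-ORN internal standard, then % of 0.1% DMSO median. H9 hESCs (pluripotent), 72h exposure, re-dosed with fresh media q24h; last 24-h spent media, deproteinized in 40% acetonitrile.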

[13] = tested on: Thyroperoxidase (TPO), gene 54314; experiment: CCTE_Simmons_AUR_rTPO: CCTE's Amplex UltraRed Assay for Thyroperoxidase (TPO) Inhibition, Simmons Lab (AID 2283662);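 note: potency for loss of signal meaning inhibition of peroxidase activity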
Outline: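 Rat thyroid microsomal TPO + 25 uM AUR in 200 mM K phosphate; cpd 5 nM–87.5 uM [final], 8 conc, 0.5% DMSO; 300 uM H2O2 starts rxn; 37C dark 30 min; endpoint FI 544/590 nm; n=3.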

[14] = CCTE_Simmons_CellTiterGLO_HEK293T: Viability Assessment in CCTE's Assays for Thyroperoxidase (TPO) Inhibition, Simmons Lab (AID 2283665)
Outline: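 Luminescent ATP readout (CellTiter-Glo, 20 min at room temperature) after 24 hr exposure of HEK293T cells to 5 nM–87.5 uM final compound; signal loss relative to DMSO vehicle indicated cytotoxicity; dichlone titrated as positive control.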

[15] = read-out: kallikrein-3 (KLK3), KLK3 (gene 354); experiment: LTEA_HepaRG_KLK3: Life Technologies and Expression Analysis (LTEA) Assay for kallikrein-3 (KLK3) using HepaRG (AID 2283652; active = hit-call score of the fitted dose curve at least 0.9, where 1 is the maximum; inactive = score below 0.9); settings: mRNA level, 48 h; actives raise or lower the signal
Outline: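 KLK3 transcript levels were measured by TaqMan qRT-PCR with normalisation to three housekeeping genes. HepaRG cultures received chemicals for 48 h at up to 100 uM (half-log, 8 points, 0.5% DMSO vehicle), fitted in both directions against DMSO.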

[16] = read-out: solute carrier (SLC22A6), SLC22A6 (gene 9356); experiment: LTEA_HepaRG_SLC22A6: Life Technologies and Expression Analysis (LTEA) Assay for solute carrier (SLC22A6) using HepaRG (AID 2283653; active = hit-call score of the fitted dose curve at least 0.9, where 1 is the maximum; inactive = score below 0.9); settings: mRNA level, 48 h; actives raise or lower the signal
Outline: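 Gene-expression endpoint in HepaRG hepatic cells: duplicate 8-point concentration-response, highest 100 uM, 48 h treatment in serum-free medium with 0.5% DMSO. SLC22A6 expression measured by qRT-PCR, normalised to ACTB/GAPDH/POLR2A.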

[17] = read-out: solute carrier (SLC10A1), SLC10A1 (gene 6554); experiment: LTEA_HepaRG_SLC10A1: Life Technologies and Expression Analysis (LTEA) Assay for solute carrier (SLC10A1) using HepaRG (AID 2283657; active = hit-call score of the fitted dose curve at least 0.9, where 1 is the maximum; inactive = score below 0.9); settings: mRNA level, 48 h; actives raise or lower the signal
Outline: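 HepaRG, 48 h exposure, 8-pt half-log curve from 100 uM in 0.5% DMSO, duplicates. Read-out: TaqMan qRT-PCR of SLC10A1 mRNA, normalized to three housekeeping genes. Gain/loss fit vs DMSO baseline.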

[18] = read-out: matrix metalloproteinase-1 (MMP1), MMP1 (gene 4312); experiment: LTEA_HepaRG_MMP1: Life Technologies and Expression Analysis (LTEA) Assay for matrix metalloproteinase-1 (MMP1) using HepaRG (AID 2283658; active = hit-call score of the fitted dose curve at least 0.9, where 1 is the maximum; inactive = score below 0.9); settings: mRNA level, 48 h; actives raise or lower the signal
Outline: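 In this screen, human liver HepaRG cultures receive each chemical in duplicate for 48 h (top 100 uM, 0.5% DMSO). MMP1 expression is then quantified by TaqMan qRT-PCR with ACTB/GAPDH/POLR2A normalization.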

[19] = read-out: Cytochrome P450 (CYP24A1_1), CYP24A1 (gene 1591); experiment: LTEA_HepaRG_CYP24A1_1: Life Technologies and Expression Analysis (LTEA) Assay for Cytochrome P450 (CYP24A1_1) using HepaRG (AID 2283671; active = hit-call score of the fitted dose curve at least 0.9, where 1 is the maximum; inactive = score below 0.9); settings: mRNA level, 48 h; actives raise or lower the signal
Outline: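 Readout is CYP24A1 transcript level by qRT-PCR, normalized to three housekeeping genes, with gain or loss of signal fitted against 0.5% DMSO. Human HepaRG cells received compound for 48 h at up to 100 uM.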

[20] = Tanguay_ZF_120hpf_CIRC_legacy: (Legacy) Oregon State University Tanguay Lab 120 Hour Post-fertilization zebrafish Assay for Circulatory Malformation (AID 2283651)
Outline: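 Static exposure, 6–120 hpf, 28C, sealed and dark; one dechorionated 5D embryo/well; DMSO 0.64% v/v final. Binary circulation endpoint by brightfield; dead embryos not scored.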

Measured: AC50

COc1cc(C(C)C)c2c(c1)S(=O)(=O)N(COc1cc(=O)n3cccc(OCCN4CCCCC4)c3n1)C2=O
inactive: [2] | [3] | [4] | [5] | [6] | [7] | [8]
active: [1] 20 µM | [9] 15.5 µM

C[C@]12C=CC(=O)C=C1CC[C@H]1[C@@H]3C[C@@H](O)[C@](O)(C(=O)CO)[C@@]3(C)C[C@H](O)[C@@]12F
inactive: [1] | [2] | [3] | [4] | [5] | [10] | [11] | [6] | [7] | [8] | [12]

C[C@@H](Oc1ccc(CNC(=O)c2cccnc2Oc2ccc3c(c2)OCO3)c(F)c1)C(=O)O
active: [13] 22.2 µM
inactive: [1] | [2] | [3] | [4] | [5] | [10] | [6] | [14] | [8] | [9]

CNC(C)=O
inactive: [1] | [2] | [4] | [5] | [10] | [6] | [7] | [8]

CCCCCCCCN(C)C
inactive: [2] | [3] | [4] | [5] | [10] | [11] | [6] | [7] | [8]

CCCC(CCC)C(=O)O
active: [9] 78.7 µM | [12] 334 µM
inactive: [1] | [2] | [4] | [5] | [10] | [15] | [16] | [11] | [6] | [7] | [17] | [18] | [8] | [19]

O=C(O)c1cccc(C[C@@H]2COc3ccc(OCc4nc5cc(F)ccc5s4)cc3[C@@H]2O)c1
active: [1] 0.953 µM | [9] 0.463 µM
inactive: [2] | [3] | [4] | [5] | [6] | [8]

CCCCOC(=O)c1ccccc1
inactive: [1] | [3] | [5] | [10] | [6] | [7] | [8]
active: [9] 59.1 µM

CCc1cccc(CC)c1N
inactive: [2] | [3] | [5] | [10] | [20] | [7] | [8]

CCn1nc(C)c2c1C(=O)NCC(c1ccc(O)cc1)=N2
active: [13] 11.9 µM
inactive: [2] | [3] | [4] | [5] | [10] | [11] | [6] | [7] | [14] | [8]

Cc1cccc(O)c1C
active: [13] 17.3 µM
inactive: [14]

COCc1nnc(-c2ccc[n+]([O-])c2)n1-c1c(Cl)c(Cl)cc2[nH]c(=O)c(=O)[nH]c12
inactive: [1] | [3] | [5] | [10] | [6] | [7] | [8]

CCCCCCCC1CCC(=O)O1 (centres undefined)
inactive: [1] | [3] | [5] | [10] | [20] | [6] | [7] | [8]
active: [4] 51.5 µM | [9] 8.03 µM

CCCCCCCCCC
inactive: [1] | [2] | [3] | [5] | [10] | [20] | [7] | [8] | [12]

Cc1ncc([C@@H](CCCCCCc2ccc3c(n2)NCCC3)CC(=O)O)cn1
inactive: [1] | [2] | [3] | [5] | [10] | [20] | [11] | [6] | [7] | [8] | [12]

O=S(=O)(O)c1ccc(N=Nc2c(O)ccc3cc(S(=O)(=O)O)ccc23)cc1
inactive: [1] | [2] | [3] | [4] | [10] | [20] | [7] | [8]

Cc1nccn1-c1ccc(Sc2cccc(C3(C(N)=O)CCOCC3)c2)cc1
inactive: [1] | [2] | [3] | [4] | [10] | [20] | [6] | [7] | [8]

OC(CCl)CCl
inactive: [1] | [2] | [3] | [4] | [10] | [6] | [7] | [8]

NC(N)=O
inactive: [3] | [4] | [5] | [10] | [6] | [7] | [8]
